Our source for the % elongation and z-score values is PubChem BioAssay AID588519 (ICCB-Longwood Screening Facility, Harvard Medical School, 2011).

This experiment concerns the target Genome polyprotein (Poliovirus type 1 (strain Mahoney)) (UniProt P03300). Kind of experiment: poliovirus RdRp elongation inhibitors, primary screen, biochemical, fluorescence polarization, total intensity (AID 588519). On z-score: compound at 16.7 µg/mL. The settings on record: poliovirus polymerase elongation, stronger effect = lower value; for % elongation: compound at 16.7 µg/mL; for z-score: measured here: FP z-score. For orientation: Fluorescence polarisation rises when a labelled molecule tumbles more slowly, as on binding a larger partner.

Setting [1] is: measured here: total intensity read-out.

The campaign covered roughly 150,000 compounds. About 1,000 (0.67%) were called active. No stated cut-off is given here; in the data, active means % elongation below about 90%; inactive means the rest, inconclusive results apart. The full list was thinned out, with actives kept by preference.

Genome polyprotein (Poliovirus type 1 (strain Mahoney)), sequence (P03300 1749-2209 limits assumed): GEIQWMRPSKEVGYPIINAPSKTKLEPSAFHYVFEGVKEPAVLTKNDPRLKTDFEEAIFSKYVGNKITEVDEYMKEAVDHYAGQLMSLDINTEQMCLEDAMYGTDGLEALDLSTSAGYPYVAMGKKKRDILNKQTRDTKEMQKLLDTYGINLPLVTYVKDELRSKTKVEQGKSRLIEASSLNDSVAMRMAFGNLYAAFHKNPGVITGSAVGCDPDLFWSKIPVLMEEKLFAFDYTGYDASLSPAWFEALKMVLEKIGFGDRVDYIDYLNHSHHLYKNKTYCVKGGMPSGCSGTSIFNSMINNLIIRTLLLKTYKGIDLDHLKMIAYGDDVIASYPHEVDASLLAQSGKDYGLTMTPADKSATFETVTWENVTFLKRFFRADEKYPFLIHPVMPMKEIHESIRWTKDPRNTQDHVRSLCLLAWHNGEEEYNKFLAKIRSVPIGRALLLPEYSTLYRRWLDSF

With `CC(C)OC(=O)C(C)n1cnc2sc(-c3ccccc3)cc2c1=O` (stereo not drawn), the % elongation was 104% (inactive) and the z-score turned out to be 0. For the same molecule, the % elongation under setting [1] is 105%.

As for `COC(=O)c1ccccc1NC(=O)C1CC(c2cccc(Br)c2)=NO1` (stereo not drawn), the % elongation was 104% (inactive) and the z-score is 0.6. For the same molecule, the % elongation under setting [1] worked out at 106%.

Take `S=C(c1ccc(-c2ccccc2)o1)N1CCCCC1`: the % elongation was 99% (inactive) and the z-score came out at -0.3. Under setting [1], the % elongation worked out at 101%.

Regarding `N#Cc1cnn(-c2nc3ccccc3[nH]2)c1N`, the % elongation is 105% (inactive) and the z-score worked out at 0.3. Under setting [1], the % elongation worked out at 104%.

Consider `CC(C)/C=N/NC(=O)c1ccccc1`, for which the % elongation was 103% (inactive) and the z-score was 0.3. Further, under setting [1], the % elongation amounted to 103%.

For the molecule `CCC(=O)c1cn(CC(=O)N2CCCC2)c2ccccc12`, the % elongation was 107% (inactive) and the z-score amounted to 0.5. Further, under setting [1], the % elongation stood at 109%.

For `CC1CC(C)CN(C(=O)C(C)Sc2nnnn2-c2ccc(Cl)cc2)C1` (stereo not drawn), the % elongation was 98% (inactive) and the z-score was -0.5. Besides, under setting [1], the % elongation was 99%.

Take `O=C(CC12CC3CC(CC(C3)C1)C2)Nc1noc2ccccc12`: the % elongation was 101% (inactive) and the z-score was -0.1. Besides, the % elongation under setting [1] is 102%.

In the case of `COC(=O)c1cc(N2CCNCC2)nc2ccccc12`, the % elongation was 88% (active) and the z-score is -1.4. Moreover, the % elongation under setting [1] is 88%.

On to `COC(=O)c1c(NC(=O)C(C)Oc2ccc(Cl)c(C)c2)sc(C)c1C` (stereo not drawn), for which the % elongation was 109% (inactive) and the z-score was determined as 0.5. In addition, under setting [1], the % elongation stood at 106%.

With `CCC(Cc1ccccc1)NC(=O)c1ccco1` (stereo not drawn), the % elongation was 99% (inactive) and the z-score is -0.3. In addition, the % elongation under setting [1] came to 100%.

Take `Cc1cc(N2CCNCC2)nc(C)n1`: the % elongation is 102% (inactive) and the z-score worked out at 0.1. The % elongation under setting [1] is 102%.

`OC1CCN(C(=S)Nc2ccccc2)CC1`: the % elongation was 101% (inactive) and the z-score amounted to 0. Besides, under setting [1], the % elongation worked out at 100%.

For `CN=C(Cl)c1cccs1`, the % elongation is 99% (inactive) and the z-score is -0.6. Further, the % elongation under setting [1] is 101%.

Regarding `O=C(CSC(=S)N1CCCC1)Nc1ccccc1OC(F)F`, the % elongation was 105% (inactive) and the z-score is 0.5. Moreover, the % elongation under setting [1] worked out at 104%.

`N#CSc1ccc(N2CCCCC2)cc1`: the % elongation was 99% (inactive) and the z-score is -0.2. For the same molecule, under setting [1], the % elongation was 100%.

As for `CC(C)(C)NC(=O)C1N(C2CC2)C(=O)C2C(C(=O)NCc3ccccc3)C3C=CC21O3` (stereo not drawn), the % elongation is 103% (inactive) and the z-score was 0.3. The % elongation under setting [1] came to 104%.

Take `O=C(CSc1ccccc1)c1ccccc1`: the % elongation is 79% (active) and the z-score is -2.3. Also, the % elongation under setting [1] stood at 75%.

In the case of `O=C(Nc1ccccc1)C(=S)Nc1ccccc1`, the % elongation is 87% (active) and the z-score is -1.9. In addition, the % elongation under setting [1] worked out at 88%.

Turning to `CCOc1ccc(NC(=O)c2c(NCc3cccc(OC)c3OC)sc3c2CCC3)cc1`, the % elongation was 108% (inactive) and the z-score came to 0.4. Also, under setting [1], the % elongation is 114%.

With `Oc1c(C(c2cccnc2)N2CCOCC2)ccc2cccnc12` (stereo not drawn), the % elongation was 85% (inactive) and the z-score was -2.9. Besides, the % elongation under setting [1] is 110%.

On to `COC(=O)Cc1cnc(NC(=O)CSc2nc(C(C)C)cc(=O)[nH]2)s1`, for which the % elongation was 102% (inactive) and the z-score amounted to 0.3. Besides, the % elongation under setting [1] was determined as 100%.

As for `Cc1ccc(-c2nc(S(=O)(=O)c3ccc(C)cc3)c(N3CCCCCC3)o2)cc1`, the % elongation is 100% (inactive) and the z-score was -1.6. Also, under setting [1], the % elongation stood at 104%.

With `Cn1c(=O)c(=O)n(C)c2cc(NC(=O)c3ccccc3Br)ccc21`, the % elongation was 109% (inactive) and the z-score is 1.1. Under setting [1], the % elongation worked out at 113%.

In the case of `CN1/C(=C/C(=S)C(C)(C)C)Sc2ccccc21`, the % elongation is 84% (active) and the z-score is -1.7. Besides, the % elongation under setting [1] is 83%.

Regarding `CC(C)c1ccc(C2CC(=O)N3CN(C4CCCCC4)CSC3=C2C#N)cc1` (stereo not drawn), the % elongation is 81% (active) and the z-score was -3.5. Further, under setting [1], the % elongation turned out to be 82%.

As for `NC(=O)C1CCN(C(=S)Nc2ccccc2)CC1`, the % elongation is 103% (inactive) and the z-score turned out to be 1.1. The % elongation under setting [1] was 103%.

Take `CCOc1ccccc1N(CC)C(=O)Nc1cn(C)c(=O)c2ccccc12`: the % elongation was 103% (inactive) and the z-score is -0.7. In addition, the % elongation under setting [1] came out at 104%.

With `O=S(=O)(NC1CCCCC1N1CCCCC1)c1ccc(Cl)cc1` (stereo not drawn), the % elongation is 104% (inactive) and the z-score turned out to be 0.2. In addition, the % elongation under setting [1] came to 96%.

In the case of `CCOc1ccccc1CNC(=O)Cn1ncc2c([nH]c3ccccc32)c1=O`, the % elongation was 102% (inactive) and the z-score was -0.4. The % elongation under setting [1] came to 103%.

`O=C(CCC(=O)c1ccccc1)c1ccccc1`: the % elongation is 100% (inactive) and the z-score is 0.1. Further, the % elongation under setting [1] came to 102%.

For the molecule `Cc1cccc(-n2c(Cn3ccc(C)n3)n[nH]c2=S)c1`, the % elongation is 104% (inactive) and the z-score amounted to 0.5. For the same molecule, the % elongation under setting [1] turned out to be 105%.

For the molecule `CC(C)(C)C1C/C(=C/c2ccco2)C(=O)/C(=C/c2ccco2)C1` (stereo not drawn), the % elongation is 76% (inactive) and the z-score stood at -3.3. The % elongation under setting [1] was 189%.

On to `CCOC(=O)C1(C2(O)C(=O)c3ccccc3C2=O)CCCC1=O` (stereo not drawn), for which the % elongation was 75% (active) and the z-score was -3.1. The % elongation under setting [1] amounted to 72%.

With `O=C(Nc1cccnc1)C(=O)c1c(O)[nH]c2ccccc12`, the % elongation is 101% (inactive) and the z-score was -0.1. For the same molecule, the % elongation under setting [1] was 105%.

For the molecule `COC(=O)c1cc(-c2cccs2)nc2ccccc12`, the % elongation is 101% (inactive) and the z-score is -0.1. Moreover, the % elongation under setting [1] was determined as 101%.

Consider `Cc1ccc(C)c(NC(=O)C(c2ccccc2)N2CCCCC2C(N)=O)c1` (stereo not drawn), for which the % elongation is 97% (inactive) and the z-score was -0.5. The % elongation under setting [1] came to 103%.

With `O=C(CN1CCN(S(=O)(=O)c2ccc3[nH]c(=O)[nH]c3c2)CC1)N1CCCCCC1`, the % elongation was 86% (active) and the z-score is -1.1. For the same molecule, under setting [1], the % elongation was 93%.

As for `O=C(Nc1cccc(Cl)c1)N1CCC(n2nnc3cc(F)ccc32)CC1`, the % elongation was 102% (inactive) and the z-score was 0.2. In addition, under setting [1], the % elongation was determined as 100%.

For `CC(=O)Nc1ccc(NC(=O)C(C)OC(=O)Cc2c[nH]c3ccccc23)cc1` (stereo not drawn), the % elongation is 105% (inactive) and the z-score is 0. In addition, the % elongation under setting [1] was 108%.

Take `CCOc1ccccc1CNC(=O)Nc1cn(CC(C)C)c(=O)c2ccccc12`: the % elongation is 28% (active) and the z-score was -6. For the same molecule, the % elongation under setting [1] amounted to 48%.
